Laboratory results as given in the supplement of paper PMC3334620.
Over roughly 33,000 sequences, “E-score (-0.5 to 0.5)” has its median near -0.0034; the highest 2% begin near 0.25. This excerpt belongs to a sample that is enriched for the highest values.

The sequences below were run against T1, Yap3 (UniProt P38749) (assay: PBM E-score (8-mer binding enrichment) (E-score (-0.5 to 0.5)); higher = stronger / more preferred TF binding). Conditions: protein concentration: 100 nM; construct: GST-full length.
T1 sequence: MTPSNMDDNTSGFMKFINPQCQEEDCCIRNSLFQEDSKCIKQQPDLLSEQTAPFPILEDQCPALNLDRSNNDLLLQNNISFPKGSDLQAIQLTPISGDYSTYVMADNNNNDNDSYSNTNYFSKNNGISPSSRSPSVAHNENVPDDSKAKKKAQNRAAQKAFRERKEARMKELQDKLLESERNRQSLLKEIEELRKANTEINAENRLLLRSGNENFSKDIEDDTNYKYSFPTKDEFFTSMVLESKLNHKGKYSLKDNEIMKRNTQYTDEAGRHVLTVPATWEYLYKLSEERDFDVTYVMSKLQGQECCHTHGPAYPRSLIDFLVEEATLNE
Procedure: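 Universal 'all 10-mer' protein binding microarrays (Agilent AMADID 015681) probed with GST-tagged S. cerevisiae TFs (full-length or DBD) made by in vitro transcription/translation (PURExpress), about 100-200 nM. Bound TF was detected with fluorescent anti-GST. Each ungapped 8-mer (which stands for itself and its reverse complement) is scored by the PBM enrichment score (E-score), a modified Wilcoxon-Mann-Whitney statistic from -0.5 to +0.5, computed with the Universal PBM Analysis Suite. Scale: above 0.35 generally sequence-specific binding.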

Sequence	PBM E-score
ACCCCTTC	-0.182
CAATATAG	0.218
AAATTATA	0.249
CCAGGTTC	-0.317
GAGAACAC	-0.00708
ACCTAAAA	0.0796
GCAAAACC	-0.0668
AAAGTACA	0.27
AGTATATA	0.364
CAATTAGC	0.085
CATTTTCC	0.193
AATCATGG	0.127
AGTATAAC	-0.0565
AATAAAAG	0.0973
AAAATCTA	0.0549
AGTTAATC	0.0976
GTTCGTAA	0.192
GAAATAAA	0.14
GATTAGAA	0.0967
GATATACA	0.187
CTAATCAG	0.0826
AATGATAT	0.242
CTAATTAG	0.347
CTTTTGTC	0.0462
CTAAAATA	0.148

Sequence	PBM E-score
ACGATACC	0.157
GAACGCTC	-0.11
CAGGAAGC	0.00172
CTTATTGA	0.0574
CCAGTTCG	-0.114
ATTTTAAC	0.149
TGACGTAA	0.368
AAACGATA	0.0765
ATATATGA	0.185
GAACCCAC	0.028
AATATGAT	0.279
AATAAGAA	0.269
GGTAATAC	0.208
AAAATTTG	0.0972
CTTATCTC	0.0941
CATAGAAA	0.268
ATGATTTA	0.202
ACATTACG	0.286
AAATAATA	0.307
TCACAAAA	0.206
CTAATACA	0.25
AAATCCTT	-0.0476
ATAATTTA	0.303
ATGCGCAA	0.0772
CAACCGCA	0.00088

Sequence	PBM E-score
ATAATTAA	0.259
AATTTGAA	0.131
AACATAAC	0.269
GCTATTAC	0.137
ATGCATTA	0.333
CGCTAACA	0.118
ATCATCAT	0.139
CGATATCC	0.146
CAATATAA	0.307
AAAAACAA	0.28
ACCAGACC	-0.206
ACGATTAA	0.0578
CCACTAAG	0.0472
ATAAAAAA	0.187
CATTATTA	0.334
GAATTAGA	0.136
TATATTCA	0.259
CGGACTAG	-0.101
ATGGCCGA	0.0282
AGAATTAT	0.197
ATCGTGGG	0.11
AAGAAAAA	0.059
TCAAAGAA	-0.0713
AAAATGGG	-0.0559
ACGAGGCT	0.117

Sequence	PBM E-score
ATGTGATA	0.255
AGGATTAC	0.125
CCAAAGAA	0.124
AAGTAAAT	0.26
GGCACTAA	0.107
CTGCTCCA	-0.0981
AAGGACAC	-0.0338
ATATAAGA	0.346
ATTAGTCA	0.42
AGTTTCGG	0.0851
AGAAATTG	0.266
AACACTGC	0.186
AATATTCG	0.223
CACGCGAA	-0.0244
AACCAGCG	-0.0042
GTCAGCAC	-0.0445
AATCAATC	0.139
AATATCTG	0.084
CTGGGCGC	-0.229
CTCCAGGC	-0.0968
AATGGTCC	0.113
CTTGGTAC	0.172
AAATTTCC	0.125
TTAATAAA	0.372
ATCTATCC	0.00162

Sequence	PBM E-score
GAACTCTC	-0.0889
AACGCGCG	0.265
AATACACT	0.259
TAAGGCAA	0.0224
ACATGTAC	0.112
AGTCAGGG	-0.185
CATTTGAC	0.0765
AATACAAG	0.24
AATAAAGG	-0.0245
CTTATTAA	0.339
CACGAAAA	0.176
CAAGTGTG	0.0428
TTATCAAA	0.283
AATTTACA	0.155
ATATATGC	0.224
GCTTGGAC	-0.0766
CATGTTGC	-0.0984
ATTAACAC	0.273
GCGCACCA	-0.0312
AATACACC	0.272
ATTTCTAG	0.083
AAGGCCCC	-0.285
GATAGTAA	0.11
ACACCACA	0.0359
ATAAATCA	0.207

Sequence	PBM E-score
CTCTATAA	0.0647
GGAGATAA	0.107
AATTTTAG	0.107
AGAGAATA	0.208
AAGCATTA	0.106
ATCTATAA	0.0384
CACTGAAA	0.0595
ATTATTCA	0.277
CGCGATTA	0.27
ACTTAGGG	-0.112
GGCTTGAA	0.0362
GGTATAAA	0.239
ATTTTCAG	0.286
ATGGATAG	0.0546
GCTCCTCC	-0.294
CTTAATTA	0.174
ACGCGTTA	0.0763
GGTTAGTA	0.0941
CATAACCA	0.0668
CGTCTGAC	0.066
AATTTCCG	0.237
AGCTCAGG	-0.0122
ACAACCAC	0.0359
AGATTTGG	-0.12
TCTGGCCA	-0.0631

Sequence	PBM E-score
GTTGGCTA	0.12
GATATTAA	0.212
ATAAAAAG	0.261
GTATGATA	0.282
ATCAGCTG	0.195
ATTATATA	0.3
ACAAAAAC	0.143
CCAAATTA	0.192
GATAATAC	0.182
ACTTATTA	0.263
ACCAAAAT	0.0693
CGGTTGAG	-0.052
ATTGGGGC	-0.0386
CATAATGG	-0.033
AACAAAAC	0.239
CTGTAAGA	-0.0157
AATATTCA	0.223
GCTTCTCA	-0.0894
TTACATAA	0.416
ACAATAAA	0.106
ACTAAATC	0.198
AACAGCAC	0.0426
